# Measurements published in paper PMC5540273 (PLoS ONE, 2017).
# Like-named read-outs stand apart in the source and are kept apart here.
# Columns and labels:
# [1] = test system: JAK1(JH2domain-pseudokinase); details: concentration: 1 μM,replicates: in singlicate; n = 1
# [2] = test system: JAK2(JH1domain-catalytic); details: concentration: 1 μM,replicates: in singlicate; n = 1
# [3] = test system: JAK3(JH1domain-catalytic); details: concentration: 1 μM,replicates: in singlicate; n = 1
# JNK1 = test system: T1, JNK1; details: concentration: 1 μM,replicates: in singlicate; n = 1
# T1 construct: gene MAPK8
# JNK2 = test system: T2, JNK2; details: concentration: 1 μM,replicates: in singlicate; n = 1
# T2 construct: gene MAPK9
# JNK3 = test system: T3, JNK3; details: concentration: 1 μM,replicates: in singlicate; n = 1
# T3 construct: gene MAPK10
# KIT-autoinhibited = details: concentration: 1 μM,replicates: in singlicate; n = 1
# KIT = details: concentration: 1 μM,replicates: in singlicate; n = 1
# LATS1 = details: concentration: 1 μM,replicates: in singlicate; n = 1
# LATS2 = details: concentration: 1 μM,replicates: in singlicate; n = 1
# LCK = details: concentration: 1 μM,replicates: in singlicate; n = 1
# LIMK1 = details: concentration: 1 μM,replicates: in singlicate; n = 1
# LIMK2 = details: concentration: 1 μM,replicates: in singlicate; n = 1
# LKB1 = test system: T4, LKB1; details: concentration: 1 μM,replicates: in singlicate; n = 1
# T4 construct: gene STK11
# LOK = test system: T5, LOK; details: concentration: 1 μM,replicates: in singlicate; n = 1
# T5 construct: gene STK10
# LRRK2 = details: concentration: 1 μM,replicates: in singlicate; n = 1
# LTK = details: n = 1
# LYN = details: concentration: 1 μM,replicates: in singlicate; n = 1
# LZK = test system: T6, LZK; details: concentration: 1 μM,replicates: in singlicate; n = 1
# T6 construct: gene MAP3K13
# MAK = details: concentration: 1 μM,replicates: in singlicate; n = 1
# [4] = concentration: 1 μM,replicates: in singlicate
# 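Further: KINOMEscan kinase panel screen.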
structure (smiles),measurement,setting,value
O=C(Nc1n[nH]c2cc(-c3ccco3)ccc12)C1CC1 [SB-737447],%Inh,[1],63%
same,%Inh,[2],27%
same,%Inh,[3],30%
same,%Inh,JNK1,38%
same,%Inh,JNK2,17%
same,%Inh,JNK3,32%
same,%Inh,KIT-autoinhibited,7%
same,%Inh,KIT,23%
same,%Inh,LATS1,0%
same,%Inh,LATS2,10%
same,%Inh,LCK,3%
same,%Inh,LIMK1,0%
same,%Inh,LIMK2,0%
same,%Inh,LKB1,0%
same,%Inh,LOK,3%
same,%Inh,LRRK2,0%
same,%Inh,LTK; [4],0%
same,%Inh,LYN,0%
same,%Inh,LZK,0%
same,%Inh,MAK,4%
Cc1ccc(C(=O)Nc2ccc(Oc3ccc4nc(NC(=O)C5CC5)cn4c3)c(F)c2)c(=O)n1-c1ccccc1,%Inh,[1],0%
same,%Inh,[2],81%
same,%Inh,[3],15%
same,%Inh,JNK1,0%
same,%Inh,JNK2,0%
same,%Inh,JNK3,0%
same,%Inh,KIT-autoinhibited,24%
same,%Inh,KIT,100%
same,%Inh,LATS1,14%
same,%Inh,LATS2,0%
same,%Inh,LCK,99.2%
same,%Inh,LIMK1,42%
same,%Inh,LIMK2,21%
same,%Inh,LKB1,34%
same,%Inh,LOK,99.9%
same,%Inh,LRRK2,0%
same,%Inh,LTK; [4],38%
same,%Inh,LYN,57%
same,%Inh,LZK,0%
same,%Inh,MAK,0%
C[C@@H]1CNc2c(sc3ccc4nc(-c5ccncc5)ccc4c23)C(=O)N1,%Inh,[1],64%
same,%Inh,[2],0%
same,%Inh,[3],78%
same,%Inh,JNK1,0%
same,%Inh,JNK2,0%
same,%Inh,JNK3,0%
same,%Inh,KIT-autoinhibited,7%
same,%Inh,KIT,34%
same,%Inh,LATS1,0%
same,%Inh,LATS2,24%
same,%Inh,LCK,13%
same,%Inh,LIMK1,0%
same,%Inh,LIMK2,0%
same,%Inh,LKB1,0%
same,%Inh,LOK,14%
same,%Inh,LRRK2,100%
same,%Inh,LTK; [4],65%
same,%Inh,LYN,6%
same,%Inh,LZK,0%
same,%Inh,MAK,0%
CN(c1cccc(CNc2nc(Nc3ccc4c(c3)CC(=O)N4)ncc2C(F)(F)F)c1)S(C)(=O)=O,%Inh,[1],79%
same,%Inh,[2],98.1%
same,%Inh,[3],100%
same,%Inh,JNK1,40%
same,%Inh,JNK2,31%
same,%Inh,JNK3,35%
same,%Inh,KIT-autoinhibited,31%
same,%Inh,KIT,57%
same,%Inh,LATS1,29%
same,%Inh,LATS2,24%
same,%Inh,LCK,42%
same,%Inh,LIMK1,0%
same,%Inh,LIMK2,0%
same,%Inh,LKB1,5%
same,%Inh,LOK,0%
same,%Inh,LRRK2,18%
same,%Inh,LTK; [4],60%
same,%Inh,LYN,18%
same,%Inh,LZK,0%
same,%Inh,MAK,0%
Cn1ccc2ncnc(Oc3ccc(NC(=O)Nc4cccc(C(F)(F)F)c4)c(Cl)c3)c21,%Inh,[1],45%
same,%Inh,[2],11%
same,%Inh,[3],25%
same,%Inh,JNK1,9%
same,%Inh,JNK2,0%
same,%Inh,JNK3,0%
same,%Inh,KIT-autoinhibited,37%
same,%Inh,KIT,100%
same,%Inh,LATS1,9%
same,%Inh,LATS2,0%
same,%Inh,LCK,79%
same,%Inh,LIMK1,0%
same,%Inh,LIMK2,0%
same,%Inh,LKB1,11%
same,%Inh,LOK,99.9%
same,%Inh,LRRK2,0%
same,%Inh,LTK; [4],56%
same,%Inh,LYN,63%
same,%Inh,LZK,0%
same,%Inh,MAK,28%
Cl.c1ccc(Oc2ccc(Nc3ccnc4cc(-c5ccc(CN6CCNCC6)o5)ccc34)cc2)nc1 [GW567142],%Inh,[1],17%
same,%Inh,[2],100%
same,%Inh,[3],0%
same,%Inh,JNK1,0%
same,%Inh,JNK2,3%
same,%Inh,JNK3,0%
same,%Inh,KIT-autoinhibited,10%
same,%Inh,KIT,87%
same,%Inh,LATS1,0%
same,%Inh,LATS2,0%
same,%Inh,LCK,82%
same,%Inh,LIMK1,0%
same,%Inh,LIMK2,0%
same,%Inh,LKB1,0%
same,%Inh,LOK,54%
same,%Inh,LRRK2,4%
same,%Inh,LTK; [4],0%
same,%Inh,LYN,4%
same,%Inh,LZK,7%
same,%Inh,MAK,21%
COc1cccc(OC)c1C(=O)Nc1cccc(-c2nn3ccccc3c2-c2ccnc(Nc3cccc(F)c3)n2)c1 [GSK361065],%Inh,[1],4%
same,%Inh,[2],3%
same,%Inh,[3],0%
same,%Inh,JNK1,44%
same,%Inh,JNK2,0%
same,%Inh,JNK3,0%
same,%Inh,KIT-autoinhibited,11%
same,%Inh,KIT,90.9%
same,%Inh,LATS1,6%
same,%Inh,LATS2,10%
same,%Inh,LCK,24%
same,%Inh,LIMK1,31%
same,%Inh,LIMK2,15%
same,%Inh,LKB1,6%
same,%Inh,LOK,90%
same,%Inh,LRRK2,0%
same,%Inh,LTK; 1 µM,13%
same,%Inh,LYN,8%
same,%Inh,LZK,8%
same,%Inh,MAK,14%
CN1CCN(CCNc2nc3cc(Oc4ccc(NC(=O)Nc5cc(C(F)(F)F)ccc5F)cc4)ccc3[nH]2)CC1.Cl.Cl [GW768504],%Inh,[1],15%
same,%Inh,[2],5%
same,%Inh,[3],0%
same,%Inh,JNK1,0%
same,%Inh,JNK2,0%
same,%Inh,JNK3,0%
same,%Inh,KIT-autoinhibited,4%
same,%Inh,KIT,99.8%
same,%Inh,LATS1,0%
same,%Inh,LATS2,0%
same,%Inh,LCK,22%
same,%Inh,LIMK1,0%
same,%Inh,LIMK2,2%
same,%Inh,LKB1,38%
same,%Inh,LOK,95.2%
same,%Inh,LRRK2,0%
same,%Inh,LTK; [4],19%
same,%Inh,LYN,12%
same,%Inh,LZK,0%
same,%Inh,MAK,13%
Cc1nnc(-c2ccc3occ(-c4ccc(S(C)=O)cc4)c3n2)o1 (centres unmarked),%Inh,[1],0%
same,%Inh,[2],0%
same,%Inh,[3],0%
same,%Inh,JNK1,0%
same,%Inh,JNK2,0%
same,%Inh,JNK3,0%
same,%Inh,KIT-autoinhibited,0%
same,%Inh,KIT,0%
same,%Inh,LATS1,0%
same,%Inh,LATS2,0%
same,%Inh,LCK,0%
same,%Inh,LIMK1,0%
same,%Inh,LIMK2,0%
same,%Inh,LKB1,3%
same,%Inh,LOK,0%
same,%Inh,LRRK2,0%
same,%Inh,LTK; [4],0%
same,%Inh,LYN,0%
same,%Inh,LZK,0%
same,%Inh,MAK,0%
c1ccc(Oc2ccc(Nc3ccnc4ccc(-c5ccccn5)cc34)cc2)cc1 [GW407034],%Inh,[1],0%
same,%Inh,[2],22%
same,%Inh,[3],0%
same,%Inh,JNK1,20%
same,%Inh,JNK2,16%
same,%Inh,JNK3,18%
same,%Inh,KIT-autoinhibited,0%
same,%Inh,KIT,45%
same,%Inh,LATS1,1%
same,%Inh,LATS2,0%
same,%Inh,LCK,83%
same,%Inh,LIMK1,5%
same,%Inh,LIMK2,0%
same,%Inh,LKB1,0%
same,%Inh,LOK,0%
same,%Inh,LRRK2,5%
same,%Inh,LTK; [4],0%
same,%Inh,LYN,22%
same,%Inh,LZK,0%
same,%Inh,MAK,59%
